Source: ChEMBL document CHEMBL1961873, “Compounds: GSK PKIS; Assays: Nanosyn kinase panel” (2012)
Where “and” joins values, the source holds several entries; their conditions need not be identical. Identical values can stand only once.

Experiments:
[1] = target: Tyrosine-protein kinase Fyn (Homo sapiens) (UniProt P06241); settings: at 1 µM
[2] = target: Tyrosine-protein kinase HCK (Homo sapiens) (UniProt P08631); settings: at 0.1 µM
[3] = target: Tyrosine-protein kinase HCK (Homo sapiens) (UniProt P08631); settings: at 1 µM
[4] = target: Insulin-like growth factor 1 receptor (Homo sapiens) (UniProt P08069); settings: at 0.1 µM
Sequence of Insulin-like growth factor 1 receptor (Homo sapiens) (P08069 31-736 limits assumed): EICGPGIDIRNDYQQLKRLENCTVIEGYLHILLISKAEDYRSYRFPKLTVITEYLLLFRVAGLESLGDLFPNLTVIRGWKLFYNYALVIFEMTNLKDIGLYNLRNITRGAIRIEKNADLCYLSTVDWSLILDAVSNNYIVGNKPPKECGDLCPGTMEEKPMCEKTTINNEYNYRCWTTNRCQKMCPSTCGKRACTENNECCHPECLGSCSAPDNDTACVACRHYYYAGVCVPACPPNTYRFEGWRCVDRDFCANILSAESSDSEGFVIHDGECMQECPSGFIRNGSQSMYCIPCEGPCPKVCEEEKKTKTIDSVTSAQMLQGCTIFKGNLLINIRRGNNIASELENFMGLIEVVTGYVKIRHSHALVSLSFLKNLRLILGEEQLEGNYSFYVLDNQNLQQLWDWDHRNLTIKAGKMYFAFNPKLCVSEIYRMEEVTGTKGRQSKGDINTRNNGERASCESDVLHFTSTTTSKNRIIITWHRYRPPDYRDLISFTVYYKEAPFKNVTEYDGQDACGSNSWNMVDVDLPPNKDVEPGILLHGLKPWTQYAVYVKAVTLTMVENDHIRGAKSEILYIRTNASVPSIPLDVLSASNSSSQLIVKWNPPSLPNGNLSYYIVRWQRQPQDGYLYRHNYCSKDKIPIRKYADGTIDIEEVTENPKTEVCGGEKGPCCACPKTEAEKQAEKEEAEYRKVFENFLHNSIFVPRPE
Sequence of Insulin-like growth factor 1 receptor (Homo sapiens) (P08069 741-1367 limits assumed): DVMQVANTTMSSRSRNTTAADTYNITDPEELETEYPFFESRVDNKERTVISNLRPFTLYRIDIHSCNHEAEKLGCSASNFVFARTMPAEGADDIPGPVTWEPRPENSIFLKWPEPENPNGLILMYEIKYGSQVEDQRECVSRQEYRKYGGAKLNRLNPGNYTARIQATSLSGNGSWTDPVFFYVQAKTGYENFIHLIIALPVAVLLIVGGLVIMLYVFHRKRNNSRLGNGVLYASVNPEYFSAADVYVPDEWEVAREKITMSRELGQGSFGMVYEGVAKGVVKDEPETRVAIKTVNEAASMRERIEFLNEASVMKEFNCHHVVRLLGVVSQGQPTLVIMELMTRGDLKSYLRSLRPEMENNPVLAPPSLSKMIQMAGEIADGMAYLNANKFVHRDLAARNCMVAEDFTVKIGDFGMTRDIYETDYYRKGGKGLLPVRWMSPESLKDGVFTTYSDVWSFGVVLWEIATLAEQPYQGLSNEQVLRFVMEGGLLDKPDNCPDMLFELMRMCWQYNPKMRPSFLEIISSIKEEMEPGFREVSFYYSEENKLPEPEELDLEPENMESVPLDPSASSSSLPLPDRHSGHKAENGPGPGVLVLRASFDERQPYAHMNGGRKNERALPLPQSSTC

[5] = target: Insulin-like growth factor 1 receptor (Homo sapiens) (UniProt P08069); settings: at 1 µM
[6] = target: Insulin receptor (Homo sapiens) (UniProt P06213); settings: at 0.1 µM
[7] = target: Insulin receptor (Homo sapiens) (UniProt P06213); settings: at 1 µM
[8] = target: Insulin receptor-related protein (Homo sapiens) (UniProt P14616); settings: at 0.1 µM
Sequence of Insulin receptor-related protein (Homo sapiens) (P14616 27-742 limits assumed): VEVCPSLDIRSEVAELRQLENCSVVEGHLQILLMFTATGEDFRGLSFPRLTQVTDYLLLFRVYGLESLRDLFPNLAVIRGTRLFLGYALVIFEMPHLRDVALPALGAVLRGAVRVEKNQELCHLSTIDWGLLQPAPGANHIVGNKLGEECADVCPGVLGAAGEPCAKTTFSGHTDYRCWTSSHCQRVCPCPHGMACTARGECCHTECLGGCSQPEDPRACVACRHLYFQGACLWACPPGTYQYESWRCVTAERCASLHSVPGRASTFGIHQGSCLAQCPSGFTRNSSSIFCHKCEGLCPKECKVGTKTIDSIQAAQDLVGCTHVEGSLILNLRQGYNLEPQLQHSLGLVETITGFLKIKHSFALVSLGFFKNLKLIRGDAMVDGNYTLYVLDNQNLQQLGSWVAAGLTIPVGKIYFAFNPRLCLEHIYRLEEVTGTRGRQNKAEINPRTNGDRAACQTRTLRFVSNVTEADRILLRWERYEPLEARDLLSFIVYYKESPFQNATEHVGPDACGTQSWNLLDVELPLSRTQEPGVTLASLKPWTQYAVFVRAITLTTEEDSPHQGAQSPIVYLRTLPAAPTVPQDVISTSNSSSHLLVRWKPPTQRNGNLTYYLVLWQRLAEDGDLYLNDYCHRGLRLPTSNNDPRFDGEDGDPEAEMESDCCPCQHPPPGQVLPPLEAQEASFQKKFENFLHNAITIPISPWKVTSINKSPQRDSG
Sequence of Insulin receptor-related protein (Homo sapiens) (P14616 747-1297 limits assumed): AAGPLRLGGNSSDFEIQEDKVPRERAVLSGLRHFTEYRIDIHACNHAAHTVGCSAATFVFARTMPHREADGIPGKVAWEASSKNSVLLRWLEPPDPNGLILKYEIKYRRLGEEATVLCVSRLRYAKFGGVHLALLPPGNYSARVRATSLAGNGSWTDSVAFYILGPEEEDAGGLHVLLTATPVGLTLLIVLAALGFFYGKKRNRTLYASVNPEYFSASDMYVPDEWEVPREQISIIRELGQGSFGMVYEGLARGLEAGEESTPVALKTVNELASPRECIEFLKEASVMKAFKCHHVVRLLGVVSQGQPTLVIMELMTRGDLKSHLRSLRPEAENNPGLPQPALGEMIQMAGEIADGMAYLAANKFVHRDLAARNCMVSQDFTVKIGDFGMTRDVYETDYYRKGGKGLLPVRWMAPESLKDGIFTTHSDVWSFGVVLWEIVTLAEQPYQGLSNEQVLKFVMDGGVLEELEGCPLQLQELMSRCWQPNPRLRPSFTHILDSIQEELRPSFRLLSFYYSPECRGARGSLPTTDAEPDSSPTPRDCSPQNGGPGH

[9] = target: Insulin receptor-related protein (Homo sapiens) (UniProt P14616); settings: at 1 µM
[10] = target: T1, Tyrosine-protein kinase ITK/TSK (Homo sapiens) (UniProt Q08881); settings: at 0.1 µM
T1 sequence (whole entry): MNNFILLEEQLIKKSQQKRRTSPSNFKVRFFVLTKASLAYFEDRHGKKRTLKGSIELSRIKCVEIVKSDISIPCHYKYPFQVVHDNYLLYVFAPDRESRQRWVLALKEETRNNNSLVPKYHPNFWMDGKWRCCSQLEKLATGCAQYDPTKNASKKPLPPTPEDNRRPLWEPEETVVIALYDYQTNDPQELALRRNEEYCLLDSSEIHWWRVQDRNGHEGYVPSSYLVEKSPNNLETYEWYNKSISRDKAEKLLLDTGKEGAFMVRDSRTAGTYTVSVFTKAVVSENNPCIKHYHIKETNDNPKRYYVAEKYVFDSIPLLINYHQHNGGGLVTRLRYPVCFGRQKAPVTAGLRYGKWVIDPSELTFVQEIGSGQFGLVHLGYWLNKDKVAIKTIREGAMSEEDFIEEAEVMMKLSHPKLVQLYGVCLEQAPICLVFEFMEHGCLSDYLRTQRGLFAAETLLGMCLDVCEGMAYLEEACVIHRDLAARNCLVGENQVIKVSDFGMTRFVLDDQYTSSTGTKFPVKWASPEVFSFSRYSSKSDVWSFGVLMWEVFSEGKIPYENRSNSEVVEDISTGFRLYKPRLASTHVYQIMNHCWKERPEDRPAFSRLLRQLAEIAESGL

[11] = target: T1, Tyrosine-protein kinase ITK/TSK (Homo sapiens); settings: at 1 µM
[12] = target: Tyrosine-protein kinase JAK1 (Homo sapiens) (UniProt P23458); settings: at 0.1 µM
[13] = target: Tyrosine-protein kinase JAK1 (Homo sapiens) (UniProt P23458); settings: at 1 µM
[14] = target: Tyrosine-protein kinase JAK2 (Homo sapiens) (UniProt O60674); settings: at 0.1 µM
Sequence of Tyrosine-protein kinase JAK2 (Homo sapiens) (O60674 whole entry): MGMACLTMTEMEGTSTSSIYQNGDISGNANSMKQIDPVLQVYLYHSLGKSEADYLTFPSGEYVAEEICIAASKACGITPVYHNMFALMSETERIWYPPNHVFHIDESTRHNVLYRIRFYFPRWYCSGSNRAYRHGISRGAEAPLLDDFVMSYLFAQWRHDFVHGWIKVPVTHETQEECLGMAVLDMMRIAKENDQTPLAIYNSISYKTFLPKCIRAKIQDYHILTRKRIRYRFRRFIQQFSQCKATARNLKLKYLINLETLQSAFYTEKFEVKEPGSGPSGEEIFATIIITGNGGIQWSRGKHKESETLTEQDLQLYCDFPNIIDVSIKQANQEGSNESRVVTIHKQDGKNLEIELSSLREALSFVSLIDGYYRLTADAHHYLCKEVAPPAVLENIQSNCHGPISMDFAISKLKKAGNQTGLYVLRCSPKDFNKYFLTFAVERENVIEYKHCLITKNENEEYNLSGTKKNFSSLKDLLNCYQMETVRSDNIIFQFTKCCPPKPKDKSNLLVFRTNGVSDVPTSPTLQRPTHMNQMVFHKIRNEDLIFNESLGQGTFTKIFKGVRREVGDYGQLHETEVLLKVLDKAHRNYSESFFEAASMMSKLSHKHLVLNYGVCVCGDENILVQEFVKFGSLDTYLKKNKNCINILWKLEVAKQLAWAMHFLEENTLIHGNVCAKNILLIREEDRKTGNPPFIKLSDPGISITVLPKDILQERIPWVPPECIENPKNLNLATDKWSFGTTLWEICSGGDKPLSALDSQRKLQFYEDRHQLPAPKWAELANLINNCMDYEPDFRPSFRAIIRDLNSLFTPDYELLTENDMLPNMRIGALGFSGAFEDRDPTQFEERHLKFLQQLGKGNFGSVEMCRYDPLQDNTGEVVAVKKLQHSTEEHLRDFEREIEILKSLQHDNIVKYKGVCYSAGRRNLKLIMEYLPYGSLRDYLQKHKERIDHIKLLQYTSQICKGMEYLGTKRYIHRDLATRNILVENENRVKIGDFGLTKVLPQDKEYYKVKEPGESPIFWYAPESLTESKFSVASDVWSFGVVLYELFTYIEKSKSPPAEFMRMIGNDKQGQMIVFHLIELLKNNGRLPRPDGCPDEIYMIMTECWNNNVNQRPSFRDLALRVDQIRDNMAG

[15] = target: Tyrosine-protein kinase JAK2 (Homo sapiens) (UniProt O60674); settings: at 1 µM
[16] = target: T2, Tyrosine-protein kinase JAK3 (Homo sapiens) (UniProt P52333); settings: at 0.1 µM
T2 sequence (whole entry): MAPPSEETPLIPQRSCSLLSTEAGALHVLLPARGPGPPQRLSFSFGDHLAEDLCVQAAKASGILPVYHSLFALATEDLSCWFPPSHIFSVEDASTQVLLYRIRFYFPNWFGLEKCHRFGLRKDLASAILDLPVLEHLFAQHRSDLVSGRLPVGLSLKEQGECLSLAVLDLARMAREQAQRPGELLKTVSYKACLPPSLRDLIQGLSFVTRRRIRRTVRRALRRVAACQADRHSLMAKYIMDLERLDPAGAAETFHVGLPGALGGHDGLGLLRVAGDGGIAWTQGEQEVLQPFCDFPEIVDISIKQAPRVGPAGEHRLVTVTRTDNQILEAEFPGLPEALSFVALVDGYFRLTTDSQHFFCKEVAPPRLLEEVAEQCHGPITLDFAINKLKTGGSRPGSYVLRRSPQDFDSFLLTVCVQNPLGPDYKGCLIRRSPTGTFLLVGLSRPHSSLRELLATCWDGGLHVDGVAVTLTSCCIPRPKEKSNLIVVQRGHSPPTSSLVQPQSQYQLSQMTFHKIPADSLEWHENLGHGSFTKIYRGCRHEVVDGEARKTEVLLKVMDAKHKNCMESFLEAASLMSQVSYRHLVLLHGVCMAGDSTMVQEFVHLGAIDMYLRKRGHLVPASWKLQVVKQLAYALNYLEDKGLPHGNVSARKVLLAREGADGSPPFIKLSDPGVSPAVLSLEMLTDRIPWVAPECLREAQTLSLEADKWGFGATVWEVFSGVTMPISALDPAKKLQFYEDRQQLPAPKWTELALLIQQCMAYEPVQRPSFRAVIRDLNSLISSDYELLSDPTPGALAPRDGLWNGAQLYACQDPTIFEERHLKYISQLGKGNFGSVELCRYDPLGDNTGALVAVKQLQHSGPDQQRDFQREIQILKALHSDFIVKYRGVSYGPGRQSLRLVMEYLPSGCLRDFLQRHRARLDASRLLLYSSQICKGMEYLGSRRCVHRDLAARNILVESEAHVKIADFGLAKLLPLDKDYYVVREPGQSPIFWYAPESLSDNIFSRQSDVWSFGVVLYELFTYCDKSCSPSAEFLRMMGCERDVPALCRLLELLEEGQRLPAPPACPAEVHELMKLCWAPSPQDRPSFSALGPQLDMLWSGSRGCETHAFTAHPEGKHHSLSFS

[17] = target: T2, Tyrosine-protein kinase JAK3 (Homo sapiens); settings: at 1 µM
[18] = target: Vascular endothelial growth factor receptor 2 (Homo sapiens) (UniProt P35968); settings: at 0.1 µM
Sequence of Vascular endothelial growth factor receptor 2 (Homo sapiens) (P35968 whole entry): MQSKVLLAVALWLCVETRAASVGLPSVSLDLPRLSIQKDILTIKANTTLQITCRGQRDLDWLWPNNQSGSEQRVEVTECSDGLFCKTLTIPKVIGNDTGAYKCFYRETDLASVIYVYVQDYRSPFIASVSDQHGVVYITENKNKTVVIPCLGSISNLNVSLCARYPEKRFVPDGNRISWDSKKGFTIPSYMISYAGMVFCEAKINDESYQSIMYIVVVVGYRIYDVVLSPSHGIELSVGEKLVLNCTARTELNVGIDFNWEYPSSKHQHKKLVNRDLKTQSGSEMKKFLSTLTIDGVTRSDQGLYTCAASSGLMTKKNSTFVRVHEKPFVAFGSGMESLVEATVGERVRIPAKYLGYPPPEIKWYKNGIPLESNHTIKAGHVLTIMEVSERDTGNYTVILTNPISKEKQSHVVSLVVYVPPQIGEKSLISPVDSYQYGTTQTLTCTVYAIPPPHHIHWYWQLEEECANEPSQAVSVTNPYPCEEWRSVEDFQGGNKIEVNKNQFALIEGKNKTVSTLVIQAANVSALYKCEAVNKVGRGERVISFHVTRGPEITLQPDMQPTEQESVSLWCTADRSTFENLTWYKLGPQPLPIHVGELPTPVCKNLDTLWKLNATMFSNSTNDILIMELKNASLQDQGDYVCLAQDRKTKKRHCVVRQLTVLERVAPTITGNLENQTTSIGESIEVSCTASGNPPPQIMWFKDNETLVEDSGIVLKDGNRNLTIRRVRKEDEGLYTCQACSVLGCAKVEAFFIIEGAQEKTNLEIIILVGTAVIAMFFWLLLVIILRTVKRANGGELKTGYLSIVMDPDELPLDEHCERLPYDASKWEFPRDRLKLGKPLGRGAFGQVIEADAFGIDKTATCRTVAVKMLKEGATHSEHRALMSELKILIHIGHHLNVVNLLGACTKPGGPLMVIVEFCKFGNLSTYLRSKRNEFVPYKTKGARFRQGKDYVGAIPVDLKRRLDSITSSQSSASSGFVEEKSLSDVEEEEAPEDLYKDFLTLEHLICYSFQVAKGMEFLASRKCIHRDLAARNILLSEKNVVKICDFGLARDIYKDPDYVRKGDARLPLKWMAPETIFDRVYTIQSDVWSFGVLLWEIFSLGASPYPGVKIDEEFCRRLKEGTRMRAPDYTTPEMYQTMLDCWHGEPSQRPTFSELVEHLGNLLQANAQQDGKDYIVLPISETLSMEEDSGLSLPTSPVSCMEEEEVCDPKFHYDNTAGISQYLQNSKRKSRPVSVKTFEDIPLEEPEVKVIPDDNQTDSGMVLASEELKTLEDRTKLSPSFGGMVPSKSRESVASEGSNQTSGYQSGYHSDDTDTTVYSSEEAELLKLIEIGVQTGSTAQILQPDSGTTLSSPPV

[19] = target: Vascular endothelial growth factor receptor 2 (Homo sapiens) (UniProt P35968); settings: at 1 µM
[20] = target: Mast/stem cell growth factor receptor Kit (Homo sapiens) (UniProt P10721); settings: at 0.1 µM;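 further: values are mean inhibition of KIT, from the GSK PKIS dataset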

COc1ccccc1-c1cc(/C=C2\C(=O)Nc3ncc(Br)cc32)cc(Br)c1O
inhibition [1]: 26.3%
inhibition [2]: 7.67%
inhibition [3]: 12.5%
inhibition [4]: 0.89%
inhibition [5]: 2.09%
inhibition [6]: 3.72%
inhibition [7]: 6.87%
inhibition [8]: 2.46%
inhibition [9]: 1.02%
inhibition [10]: 1.08%
inhibition [11]: 3.95%
inhibition [12]: 2.55%
inhibition [13]: 0.51%
inhibition [14]: 1.66%
inhibition [15]: 3.2%
inhibition [16]: -0.19%
inhibition [17]: 5.39%
inhibition [18]: 6.49%
inhibition [19]: 8.56%
inhibition [20]: 8.06%

CCS(=O)(=O)c1ccc(OC)c(Nc2ncc(-c3cccc(F)c3)o2)c1
inhibition [1]: 72.4%
inhibition [2]: 33%
inhibition [3]: 74.3%
inhibition [4]: 5.72%
inhibition [5]: 6.74%
inhibition [6]: 7.03%
inhibition [7]: 8.47%
inhibition [8]: 2.84%
inhibition [9]: 4.59%
inhibition [10]: 2.16%
inhibition [11]: 6.38%
inhibition [12]: 7.39%
inhibition [13]: 10.4%
inhibition [14]: 3.25%
inhibition [15]: 2.43%
inhibition [16]: -1.97%
inhibition [17]: 0.45%
inhibition [18]: 46.8%
inhibition [19]: 77%
inhibition [20]: 74.7%

CN(C)CCNC(=O)Nc1ccc(N(C)c2ccnc(Nc3ccc(CS(C)(=O)=O)cc3)n2)cc1
inhibition [1]: 3.44%
inhibition [2]: 6.05%
inhibition [3]: 12.3%
inhibition [4]: 5.44%
inhibition [5]: 8.75%
inhibition [6]: 3.47%
inhibition [7]: 5.6%
inhibition [8]: 2.48%
inhibition [9]: 3.81%
inhibition [10]: 1.62%
inhibition [11]: 3.84%
inhibition [12]: 3.89%
inhibition [13]: -1.93%
inhibition [14]: 1.46%
inhibition [15]: 3.2%
inhibition [16]: -1.47%
inhibition [17]: -0.17%
inhibition [18]: 7.04%
inhibition [19]: 18.9%
inhibition [20]: 13.9%

COc1cccc(Nc2nccc(-c3cnn4ncccc34)n2)c1
inhibition [1]: 16.2%
inhibition [2]: 7.25%
inhibition [3]: 17.4%
inhibition [4]: 14.5%
inhibition [5]: 52.4%
inhibition [6]: 10.9%
inhibition [7]: 54.2%
inhibition [8]: 3.8%
inhibition [9]: 15.4%
inhibition [10]: 1.26%
inhibition [11]: 6.45%
inhibition [12]: -0.13%
inhibition [13]: 13.2%
inhibition [14]: 1.95%
inhibition [15]: 29.2%
inhibition [16]: 2.03%
inhibition [17]: 44.2%
inhibition [18]: 9.69%
inhibition [19]: 42.1%
inhibition [20]: 89.5%

Nc1nccc(-c2c(-c3ccc(F)cc3)ncn2C2CCNCC2)n1
inhibition [1]: 1.62% and 4.51%
inhibition [2]: -2.39% and 2.85%
inhibition [3]: 2.05% and 5.24%
inhibition [4]: -2.26% and -0.62%
inhibition [5]: -1.54% and 3.61%
inhibition [6]: -1.93% and 3.33%
inhibition [7]: 1.25% and 4.93%
inhibition [8]: -5.25% and 0.92%
inhibition [9]: -4.64% and -1.2%
inhibition [10]: -0.56% and 0.6%
inhibition [11]: -0.06% and 1.58%
inhibition [12]: -5.03% and -2.79%
inhibition [13]: 1.1% and 3.47%
inhibition [14]: -1.85% and 0.8%
inhibition [15]: -1.57% and 1.93%
inhibition [16]: 0.47% and 0.86%
inhibition [17]: 2.72% and 2.66%
inhibition [18]: -2.27% and 1.08%
inhibition [19]: 2.47% and 2.78%
inhibition [20]: -3.74% and 1.54%

CNC(=O)c1sc(-n2cnc3cc(OC)c(OC)cc32)cc1OCc1ccccc1C(F)(F)F
inhibition [1]: 18.9%
inhibition [2]: 5.55%
inhibition [3]: 14%
inhibition [4]: -3.71%
inhibition [5]: 1.09%
inhibition [6]: -4.16%
inhibition [7]: -0.01%
inhibition [8]: 2.15%
inhibition [9]: 2.12%
inhibition [10]: 0.38%
inhibition [11]: 3.59%
inhibition [12]: 0.71%
inhibition [13]: 7.26%
inhibition [14]: -0.02%
inhibition [15]: 0.52%
inhibition [16]: -2.82%
inhibition [17]: -0.34%
inhibition [18]: 4.23%
inhibition [19]: 12.4%
inhibition [20]: 4.06%
